Assay results published in the supplement of paper PMC10849652.
Targets with a hit are over-represented here; the source holds about 7,900 in all. About 0.6% of all pairs of compound and target were hits.

Columns and labels:
Assay in all cases: log2 fold change, soluble protein after heating vs DMSO (PISA); higher = thermal stabilisation; K562 cells, 10 uM, 30 min; active = over 0.2 and 3.5 SD of the protein, either way, in both replicates (recomputed)
erlotinib = compound: C#Cc1cccc(Nc2ncnc3cc(OCCOC)c(OCCOC)cc23)c1 [erlotinib]
Procedure, shortened: (§1)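 Aliquots of K562 cells (2×10^6 cells/mL) treated with 10 μM compound for 30 min were heated for 3 min over 48°C-58°C. After pooling and extraction in PBS with 0.5% NP-40 at 4°C, soluble protein from a 21,000xg, 90 min spin was quantified by TMTpro 16plex LC-MS/MS with channel sums equalised. Thermal stability is expressed against control samples, from duplicates, as a log2 fold change.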

[1] = compound: C/C(=N\NC(=O)C1=CC(=CC=C1)S(=O)(=O)N2CCOCC2)/C3=C(C=CC(=C3)Cl)O
Procedure, shortened: as §1

[2] = compound: C1=CC(=C(C=C1Cl)C2=NC3=NC=CN=C3C(=N2)NC4=CC=NC=C4)F
Procedure, shortened: as §1

[3] = compound: C1=CC(=CC=C1C2=NC3=C(N2)C=C(C=C3)C(=O)N)OC4=CC=C(C=C4)Cl
Procedure, shortened: as §1

[4] = compound: C1=CC2=C(C=CC(=C2)/C=C\3/C(=O)NC(=NCC4=CC=CS4)S3)N=C1
Procedure, shortened: as §1

[5] = compound: C1=CC2=NC=CN=C2C=C1/C=C/3\C(=O)NC(=O)S3
Procedure, shortened: as §1

[6] = compound: C1=CC=C(C=C1)C2=NC(=C(N2)C3=CC=NC=C3)C4=CC(=C(C=C4)Cl)O
Procedure, shortened: as §1

[7] = compound: C1=CC=C2C(=C1)C3=NNC4=CC=CC(=C43)C2=O
Procedure, shortened: as §1

[8] = compound: C1CCN(C1)C(=O)NC2=CC=CC(=C2)NC3=NC=C(C(=N3)NCCC4=CN=CN4)Br
Procedure, shortened: as §1

[9] = compound: C1CN(CCC1(CC2=CC=C(C=C2)Cl)N)C3=NC=NC4=C3C=CN4
Procedure, shortened: as §1

IRAK-1-4 Inhibitor I = compound: C1COCCN1CCN2C3=CC=CC=C3N=C2NC(=O)C4=CC(=CC=C4)[N+](=O)[O-] [IRAK-1-4 Inhibitor I]
Procedure, shortened: as §1

ibrutinib = compound: C=CC(=O)N1CCC[C@@H](n2nc(-c3ccc(Oc4ccccc4)cc3)c3c(N)ncnc32)C1 [ibrutinib]
Procedure, shortened: as §1

[10] = compound: CC(=O)c1cnc2ccc(-c3cc(Cl)c(O)c(Cl)c3)nc2c1N[C@H]1CC[C@H](CN(C)C)CC1
Procedure, shortened: as §1

ralimetinib = compound: CC(C)(C)Cn1c(N)nc2ccc(-c3[nH]c(C(C)(C)C)nc3-c3ccc(F)cc3)nc21 [ralimetinib]
Procedure, shortened: as §1

[11] = compound: CC(C)(O)CC(=O)NCCn1ccc2ncnc(Nc3ccc(Oc4cccc(C(F)(F)F)c4)c(Cl)c3)c21
Procedure, shortened: as §1

[12] = compound: CC(C)C1=C2N=C(C=C(N2N=C1)NCC3=CC=CC=C3)NCCCCCCN
Procedure, shortened: as §1

[13] = compound: CC(C)C[C@@H](C=O)NC(=O)[C@H](CC(C)C)NC(=O)[C@H](CC(C)C)NC(=O)OCc1ccccc1
Procedure, shortened: as §1

pinometostat = compound: CC(C)N(C[C@H]1O[C@@H](n2cnc3c(N)ncnc32)[C@H](O)[C@@H]1O)[C@H]1C[C@@H](CCc2nc3cc(C(C)(C)C)ccc3[nH]2)C1 [pinometostat]
Procedure, shortened: as §1

[14] = compound: CC1=C(C(CC(=O)N1)C2=CC=C(C=C2)C(F)(F)F)C(=O)NC3=C(C=C4C(=C3)C=NN4)F
Procedure, shortened: as §1

[15] = compound: CC1=C(C2=C(C=C1)C(=O)C3=CC=CC=C3N2CCCN)C
Procedure, shortened: as §1

Measured: log2 fold change

SLC27A2 (UniProt O14975)
inactive: erlotinib 0 | [1] 0.057 | [2] 0.054 | [3] 0.032 | [4] 0.101 | [5] 0.005 | [6] 0.108 | [7] 0.018 | [8] -0.001 | [9] 0.035 | IRAK-1-4 Inhibitor I -0.039 | ibrutinib 0.144 | [10] -0.125 | ralimetinib 0.013 | [12] 0.015 | [13] 0.055 | pinometostat 0.01 | [14] -0.045 | [15] 0.03
active: [11] 0.366

SLC30A10 (UniProt Q6XR72)
Chain of UniProt Q6XR72 (Q6XR72 whole entry, looked up): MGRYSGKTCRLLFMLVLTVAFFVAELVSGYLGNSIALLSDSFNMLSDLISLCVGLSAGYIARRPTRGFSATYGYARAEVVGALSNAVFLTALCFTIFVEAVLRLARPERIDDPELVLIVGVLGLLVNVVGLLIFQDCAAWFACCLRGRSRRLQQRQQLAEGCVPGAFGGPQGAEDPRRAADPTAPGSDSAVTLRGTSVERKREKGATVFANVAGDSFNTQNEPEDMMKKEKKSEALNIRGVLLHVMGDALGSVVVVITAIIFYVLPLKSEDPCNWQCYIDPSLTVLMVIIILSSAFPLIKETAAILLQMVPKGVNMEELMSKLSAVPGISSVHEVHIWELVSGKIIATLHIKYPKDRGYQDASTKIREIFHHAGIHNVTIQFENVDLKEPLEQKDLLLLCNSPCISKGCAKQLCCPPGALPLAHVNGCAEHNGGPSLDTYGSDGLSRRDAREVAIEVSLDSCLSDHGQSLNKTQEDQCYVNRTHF
inactive: erlotinib 0.033 | [1] 0.068 | [2] -0.06 | [3] 0.001 | [4] 0.077 | [5] 0.008 | [6] 0.025 | [7] -0.003 | [8] -0.054 | [9] 0.115 | IRAK-1-4 Inhibitor I 0.05 | ibrutinib -0.08 | [10] -0.019 | ralimetinib -0.014 | [11] -0.079 | [12] 0.035 | [13] -0.054 | pinometostat -0.032 | [14] 0.035 | [15] 0.12

TGFBI (UniProt Q15582)
Chain of UniProt Q15582 (Q15582 whole entry, looked up): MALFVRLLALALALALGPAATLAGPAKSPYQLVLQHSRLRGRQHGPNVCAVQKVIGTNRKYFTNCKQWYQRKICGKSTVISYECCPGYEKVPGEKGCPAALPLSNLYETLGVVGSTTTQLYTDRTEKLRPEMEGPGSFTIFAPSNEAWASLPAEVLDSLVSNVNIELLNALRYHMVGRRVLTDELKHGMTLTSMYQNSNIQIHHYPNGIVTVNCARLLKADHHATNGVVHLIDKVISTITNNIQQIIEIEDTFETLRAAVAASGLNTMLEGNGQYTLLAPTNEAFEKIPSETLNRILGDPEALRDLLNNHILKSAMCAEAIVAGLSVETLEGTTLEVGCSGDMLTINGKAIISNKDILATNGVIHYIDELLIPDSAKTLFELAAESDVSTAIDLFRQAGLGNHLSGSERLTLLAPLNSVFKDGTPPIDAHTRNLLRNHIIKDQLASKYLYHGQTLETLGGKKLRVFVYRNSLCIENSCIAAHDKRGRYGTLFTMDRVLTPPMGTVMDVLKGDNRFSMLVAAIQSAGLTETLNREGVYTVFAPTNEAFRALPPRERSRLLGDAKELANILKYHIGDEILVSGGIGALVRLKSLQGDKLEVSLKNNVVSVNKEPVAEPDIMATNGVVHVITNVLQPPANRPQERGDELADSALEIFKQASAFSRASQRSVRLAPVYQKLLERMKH
inactive: erlotinib 0.003 | [1] -0.018 | [2] 0.054 | [3] 0.009 | [4] 0.132 | [5] 0.034 | [6] 0.009 | [7] -0.133 | [8] -0.037 | [9] 0.029 | IRAK-1-4 Inhibitor I 0.026 | ibrutinib 0.149 | [10] 0.045 | ralimetinib -0.099 | [11] 0.244 | [12] -0.044 | [13] 0.05 | pinometostat -0.092 | [14] 0.115 | [15] -0.039

SYNE1 (UniProt Q8NF91)
inactive: erlotinib 0.155 | [2] 0.07 | [3] -0.132 | [4] 0.132 | [5] -0.02 | [6] 0.058 | [7] 0 | [8] -0.038 | [9] 0.172 | IRAK-1-4 Inhibitor I 0.062 | ibrutinib -0.015 | [10] -0.398 | ralimetinib 0.127 | [11] -0.212 | [12] 0.097 | [13] 0.064 | pinometostat 0.002 | [14] -0.031 | [15] 0.075
active: [1] -0.499

SLK isoform 2 (UniProt Q9H2G2)
inactive: erlotinib -0.023 | [1] 0.083 | [2] -0.098 | [3] -0.001 | [4] 0.043 | [5] 0.075 | [6] -0.135 | [7] -0.047 | [8] -0.028 | [9] -0.057 | IRAK-1-4 Inhibitor I -0.008 | ibrutinib -0.123 | [10] 0.04 | ralimetinib 0.005 | [11] -0.216 | [12] 0.002 | [13] 0.022 | pinometostat 0.022 | [14] -0.025 | [15] 0.073

SLC25A36 (UniProt Q96CQ1)
Chain of UniProt Q96CQ1 (Q96CQ1 whole entry, looked up): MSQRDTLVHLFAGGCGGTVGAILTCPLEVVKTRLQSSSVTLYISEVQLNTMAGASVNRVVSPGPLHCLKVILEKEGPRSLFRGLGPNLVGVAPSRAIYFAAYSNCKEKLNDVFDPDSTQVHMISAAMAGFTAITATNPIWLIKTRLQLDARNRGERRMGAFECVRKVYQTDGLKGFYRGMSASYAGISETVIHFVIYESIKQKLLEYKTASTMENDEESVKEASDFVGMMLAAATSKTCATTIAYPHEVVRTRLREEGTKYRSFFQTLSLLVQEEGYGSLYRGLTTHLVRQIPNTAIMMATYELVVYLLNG
inactive: erlotinib -0.077 | [1] 0.008 | [2] -0.083 | [3] 0.003 | [4] 0.031 | [5] 0.102 | [6] -0.104 | [7] -0.034 | [8] 0.053 | [9] 0.068 | IRAK-1-4 Inhibitor I 0.048 | ibrutinib 0.066 | [10] 0.029 | ralimetinib 0.019 | [11] -0.167 | [12] -0.03 | [13] 0.007 | pinometostat 0.01 | [14] 0.108 | [15] 0.012

SRSF11 (UniProt Q05519)
Chain of UniProt Q05519 (Q05519 whole entry, looked up): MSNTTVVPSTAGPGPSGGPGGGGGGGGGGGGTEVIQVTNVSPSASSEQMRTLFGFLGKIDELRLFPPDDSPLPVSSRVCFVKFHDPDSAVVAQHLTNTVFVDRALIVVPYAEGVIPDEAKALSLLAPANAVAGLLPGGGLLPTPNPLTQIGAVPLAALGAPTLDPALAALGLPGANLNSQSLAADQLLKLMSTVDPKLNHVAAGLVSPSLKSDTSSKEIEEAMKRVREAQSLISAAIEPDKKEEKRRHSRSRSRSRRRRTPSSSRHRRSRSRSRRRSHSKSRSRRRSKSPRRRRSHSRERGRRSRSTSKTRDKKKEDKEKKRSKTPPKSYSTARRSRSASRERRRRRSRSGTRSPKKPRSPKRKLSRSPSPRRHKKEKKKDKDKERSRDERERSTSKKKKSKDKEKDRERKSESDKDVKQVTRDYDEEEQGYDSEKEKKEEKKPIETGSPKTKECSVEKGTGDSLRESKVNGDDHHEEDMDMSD
inactive: erlotinib 0.05 | [1] 0.191 | [2] 0.06 | [3] 0.054 | [4] -0.049 | [5] -0.003 | [6] -0.026 | [7] -0.003 | [8] -0.129 | [9] -0.196 | IRAK-1-4 Inhibitor I -0.116 | ibrutinib -0.014 | ralimetinib 0.01 | [11] -0.049 | [12] -0.255 | [13] -0.005 | pinometostat -0.016 | [14] -0.011 | [15] 0.026
active: [10] -0.416

SUN2 (UniProt Q9UH99)
Chain of UniProt Q9UH99 (Q9UH99 whole entry, looked up): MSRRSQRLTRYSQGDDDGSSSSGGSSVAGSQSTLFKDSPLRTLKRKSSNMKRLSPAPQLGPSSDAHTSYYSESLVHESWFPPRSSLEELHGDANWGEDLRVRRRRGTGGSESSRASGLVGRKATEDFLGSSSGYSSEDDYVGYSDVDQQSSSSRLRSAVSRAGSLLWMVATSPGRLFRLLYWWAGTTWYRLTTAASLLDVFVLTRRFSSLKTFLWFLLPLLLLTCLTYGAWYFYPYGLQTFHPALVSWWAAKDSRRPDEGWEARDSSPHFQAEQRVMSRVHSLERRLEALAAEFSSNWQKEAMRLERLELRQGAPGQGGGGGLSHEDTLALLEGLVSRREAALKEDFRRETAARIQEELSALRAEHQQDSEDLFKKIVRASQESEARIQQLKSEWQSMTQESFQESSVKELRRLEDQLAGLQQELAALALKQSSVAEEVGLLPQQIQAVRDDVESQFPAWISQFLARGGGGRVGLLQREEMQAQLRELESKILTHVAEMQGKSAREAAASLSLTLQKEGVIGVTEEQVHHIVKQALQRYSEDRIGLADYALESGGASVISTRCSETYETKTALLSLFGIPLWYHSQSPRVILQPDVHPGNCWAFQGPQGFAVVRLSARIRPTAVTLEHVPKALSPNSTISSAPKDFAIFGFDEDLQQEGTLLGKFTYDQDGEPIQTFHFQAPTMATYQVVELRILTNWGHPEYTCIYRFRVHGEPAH
active: [12] -0.211
inactive: erlotinib -0.067 | [1] 0.023 | [2] -0.031 | [3] -0.004 | [4] -0.012 | [5] 0.02 | [6] 0.005 | [7] -0.087 | [8] -0.038 | [9] -0.017 | IRAK-1-4 Inhibitor I -0.04 | ibrutinib 0.056 | [10] -0.044 | ralimetinib 0.072 | [11] -0.119 | [13] 0.041 | pinometostat 0.027 | [14] 0.043 | [15] -0.117

SNX2 (UniProt O60749)
inactive: erlotinib 0.043 | [1] 0.075 | [2] 0.002 | [3] 0.041 | [4] 0.067 | [5] -0.059 | [6] -0.057 | [7] -0.049 | [8] 0.006 | [9] -0.013 | IRAK-1-4 Inhibitor I 0.058 | ibrutinib 0.043 | [10] -0.135 | ralimetinib -0.014 | [11] -0.154 | [12] -0.189 | [13] 0.079 | pinometostat 0.016 | [14] 0.019 | [15] 0.03

TGFBRAP1 (UniProt Q8WUH2)
Chain of UniProt Q8WUH2 (Q8WUH2 whole entry, looked up): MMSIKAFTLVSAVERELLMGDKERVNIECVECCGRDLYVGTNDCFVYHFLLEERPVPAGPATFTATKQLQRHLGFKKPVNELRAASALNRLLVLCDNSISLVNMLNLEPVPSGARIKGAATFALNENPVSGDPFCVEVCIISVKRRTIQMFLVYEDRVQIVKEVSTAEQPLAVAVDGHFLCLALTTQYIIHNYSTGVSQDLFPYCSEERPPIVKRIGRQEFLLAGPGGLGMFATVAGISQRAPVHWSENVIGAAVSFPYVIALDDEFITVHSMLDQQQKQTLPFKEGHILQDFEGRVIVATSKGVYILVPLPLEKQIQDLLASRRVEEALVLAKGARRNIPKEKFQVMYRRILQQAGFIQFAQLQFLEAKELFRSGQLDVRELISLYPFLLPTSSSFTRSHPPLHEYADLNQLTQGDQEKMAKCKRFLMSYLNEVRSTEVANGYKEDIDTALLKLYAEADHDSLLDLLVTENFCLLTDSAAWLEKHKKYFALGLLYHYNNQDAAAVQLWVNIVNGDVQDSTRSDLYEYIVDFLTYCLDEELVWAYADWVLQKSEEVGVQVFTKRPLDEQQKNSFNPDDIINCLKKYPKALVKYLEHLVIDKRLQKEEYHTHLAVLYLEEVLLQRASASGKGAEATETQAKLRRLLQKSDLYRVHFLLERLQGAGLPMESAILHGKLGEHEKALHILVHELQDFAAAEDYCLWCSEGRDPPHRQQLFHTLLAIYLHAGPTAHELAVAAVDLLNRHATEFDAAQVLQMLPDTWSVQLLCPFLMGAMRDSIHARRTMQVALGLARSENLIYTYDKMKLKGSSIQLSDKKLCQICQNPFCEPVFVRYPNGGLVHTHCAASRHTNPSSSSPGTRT
inactive: erlotinib 0.064 | [1] 0.217 | [2] -0.046 | [3] -0.119 | [4] 0.084 | [5] 0.062 | [6] 0.194 | [7] 0.121 | [8] -0.06 | [9] -0.053 | IRAK-1-4 Inhibitor I -0.088 | ibrutinib -0.067 | [10] -0.119 | ralimetinib 0.33 | [11] -0.108 | [12] -0.424 | [13] -0.037 | pinometostat 0.046 | [14] 0.052 | [15] -0.017

SPR (UniProt P35270)
inactive: erlotinib 0.018 | [1] -0.089 | [2] -0.01 | [3] 0.005 | [4] 0.115 | [5] 0.016 | [7] 0.096 | [8] 0.02 | [9] 0.034 | IRAK-1-4 Inhibitor I 0.063 | ibrutinib 0.04 | [10] 0.344 | ralimetinib 0.017 | [11] -0.038 | [12] 0.035 | [13] -0.008 | pinometostat -0.053 | [14] 0.01 | [15] 0.083
active: [6] 0.732

SRSF2 (UniProt Q01130)
Chain of UniProt Q01130 (Q01130 whole entry, looked up): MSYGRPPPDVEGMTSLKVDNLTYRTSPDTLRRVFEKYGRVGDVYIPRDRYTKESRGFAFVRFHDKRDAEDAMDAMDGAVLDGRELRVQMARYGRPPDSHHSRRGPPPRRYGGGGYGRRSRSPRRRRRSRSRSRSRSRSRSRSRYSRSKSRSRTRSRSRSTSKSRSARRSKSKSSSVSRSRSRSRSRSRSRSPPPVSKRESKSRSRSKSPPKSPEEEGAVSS
inactive: erlotinib -0.003 | [1] -0.034 | [2] -0.13 | [3] 0.02 | [4] -0.029 | [5] -0.032 | [6] -0.038 | [7] -0.032 | [8] 0.041 | [9] -0.027 | IRAK-1-4 Inhibitor I -0.069 | ibrutinib 0.016 | [10] -0.073 | ralimetinib 0.01 | [11] 0.055 | [12] 0.03 | [13] 0.09 | pinometostat 0.022 | [14] 0.02 | [15] -0.02

TAF9 (UniProt Q16594)
inactive: erlotinib -0.007 | [1] -0.003 | [2] -0.036 | [3] 0.014 | [4] -0.027 | [5] 0.019 | [6] -0.04 | [7] -0.032 | [8] -0.024 | [9] 0.02 | IRAK-1-4 Inhibitor I -0.029 | ibrutinib 0.027 | [10] 0.049 | ralimetinib 0.025 | [11] 0.069 | [12] 0.024 | [13] 0.112 | pinometostat -0.072 | [14] 0 | [15] -0.005

TFAM (UniProt Q00059)
Chain of UniProt Q00059 (Q00059 whole entry, looked up): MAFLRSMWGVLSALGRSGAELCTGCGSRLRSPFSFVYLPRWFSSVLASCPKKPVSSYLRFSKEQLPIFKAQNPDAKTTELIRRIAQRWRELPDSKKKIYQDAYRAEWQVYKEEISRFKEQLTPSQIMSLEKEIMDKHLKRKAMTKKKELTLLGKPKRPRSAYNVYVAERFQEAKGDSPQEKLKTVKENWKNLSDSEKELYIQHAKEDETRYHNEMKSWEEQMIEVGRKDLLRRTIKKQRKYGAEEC
active: [15] -0.414
inactive: erlotinib -0.085 | [1] -0.071 | [2] -0.127 | [3] 0.031 | [4] -0.009 | [5] -0.022 | [6] -0.068 | [7] -0.05 | [8] 0.06 | [9] -0.078 | IRAK-1-4 Inhibitor I -0.047 | ibrutinib 0.03 | [10] 0.07 | ralimetinib 0.044 | [11] 0.043 | [12] 0.007 | [13] 0.056 | pinometostat 0.05 | [14] 0.002

TBC1D24 (UniProt Q9ULP9)
inactive: erlotinib 0.038 | [1] 0.068 | [2] 0.059 | [3] 0.037 | [4] 0.072 | [5] 0 | [6] 0.048 | [7] 0.053 | [8] 0.042 | [9] 0.157 | IRAK-1-4 Inhibitor I -0.025 | ibrutinib 0.022 | ralimetinib -0.086 | [11] -0.057 | [12] -0.09 | [13] -0.053 | pinometostat 0.04 | [14] 0.047 | [15] 0.142
active: [10] -0.415

TAOK3 (UniProt Q9H2K8)
Chain of UniProt Q9H2K8 (Q9H2K8 whole entry, looked up): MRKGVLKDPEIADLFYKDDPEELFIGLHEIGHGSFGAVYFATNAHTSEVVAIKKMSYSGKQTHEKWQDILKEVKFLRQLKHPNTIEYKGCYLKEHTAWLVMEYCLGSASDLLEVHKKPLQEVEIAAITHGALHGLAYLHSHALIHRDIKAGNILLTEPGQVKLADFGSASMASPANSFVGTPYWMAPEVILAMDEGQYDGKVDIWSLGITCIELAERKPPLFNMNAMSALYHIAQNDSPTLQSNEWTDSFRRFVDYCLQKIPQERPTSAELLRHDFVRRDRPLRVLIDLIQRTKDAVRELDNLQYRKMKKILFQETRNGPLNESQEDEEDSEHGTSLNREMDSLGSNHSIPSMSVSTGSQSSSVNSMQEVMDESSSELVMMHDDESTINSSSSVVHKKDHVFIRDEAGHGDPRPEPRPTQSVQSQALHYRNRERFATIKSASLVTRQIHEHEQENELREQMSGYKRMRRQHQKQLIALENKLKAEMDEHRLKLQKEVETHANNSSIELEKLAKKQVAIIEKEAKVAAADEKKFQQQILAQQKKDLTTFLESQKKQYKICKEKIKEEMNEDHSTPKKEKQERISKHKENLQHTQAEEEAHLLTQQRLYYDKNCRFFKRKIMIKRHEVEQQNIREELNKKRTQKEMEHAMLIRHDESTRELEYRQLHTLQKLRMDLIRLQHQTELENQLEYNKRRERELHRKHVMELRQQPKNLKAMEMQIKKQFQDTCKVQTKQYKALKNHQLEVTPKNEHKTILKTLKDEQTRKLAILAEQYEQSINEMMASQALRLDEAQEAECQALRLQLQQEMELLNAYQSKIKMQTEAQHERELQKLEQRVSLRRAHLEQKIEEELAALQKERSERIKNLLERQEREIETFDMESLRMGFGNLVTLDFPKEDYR
inactive: erlotinib -0.017 | [1] 0.08 | [2] 0.009 | [3] 0.037 | [4] 0.02 | [5] 0.018 | [6] 0.018 | [7] -0.007 | [8] -0.044 | [9] 0.007 | IRAK-1-4 Inhibitor I 0.007 | ibrutinib 0.002 | ralimetinib 0.009 | [11] -0.011 | [12] 0.007 | [13] 0.033 | pinometostat 0.012 | [14] 0.003 | [15] 0.035
active: [10] -0.48
